{"source": "paper PMC11062922", "about": "(Nature Chemical Biology, 2023)", "key": {"[1]": {"test_system": "RET", "details": "read-out: apparent Kd, n = 1"}, "[2]": {"test_system": "RPS6KA4", "details": "read-out: apparent Kd, n = 1"}}, "note": "Where two headings read alike, the source gives them in different places.", "data": [{"substance": "Lestaurtinib", "values": [{"measurement": "potency estimated from few doses", "setting": "[1]; compound concentrations:100 nM and 1000 nM (sheet 'Lestaurtinib' of Supplementary Table 1),run:Lestaurtinib_02765_R3,Plate:MR026", "value": 323, "unit": "nM"}, {"measurement": "potency estimated from few doses", "setting": "[1]; compound concentrations:100 nM and 1000 nM (sheet 'Lestaurtinib' of Supplementary Table 1),run:Lestaurtinib_02766_R3,Plate:MR027", "value": 258, "unit": "nM"}, {"measurement": "potency estimated from few doses", "setting": "[1]; compound concentrations:100 nM and 1000 nM (sheet 'Lestaurtinib' of Supplementary Table 1),run:Lestaurtinib_02768_R3,Plate:MR028", "value": 135, "unit": "nM"}, {"measurement": "potency estimated from few doses", "setting": "[1]; compound concentrations:100 nM and 1000 nM (sheet 'Lestaurtinib' of Supplementary Table 1),run:Lestaurtinib_02795_R2,Plate:MR022", "value": 286, "unit": "nM"}, {"measurement": "potency estimated from few doses", "setting": "[1]; compound concentrations:100 nM and 1000 nM (sheet 'Lestaurtinib' of Supplementary Table 1),run:Lestaurtinib_02795_R3,Plate:MR022", "value": 300, "unit": "nM"}, {"measurement": "potency estimated from few doses", "setting": "[1]; compound concentrations:100 nM and 1000 nM (sheet 'Lestaurtinib' of Supplementary Table 1),run:Lestaurtinib_02802_R1,Plate:MR029", "value": 137, "unit": "nM"}, {"measurement": "potency estimated from few doses", "setting": "[1]; compound concentrations:100 nM and 1000 nM (sheet 'Lestaurtinib' of Supplementary Table 1),run:Lestaurtinib_02802_R3,Plate:MR029", "value": 34.2, "unit": "nM"}, {"measurement": "potency estimated from few doses", "setting": "[1]; compound concentrations:100 nM and 1000 nM (sheet 'Lestaurtinib' of Supplementary Table 1),run:Lestaurtinib_03252_R1,Plate:MR032", "value": 253, "unit": "nM"}, {"measurement": "potency estimated from few doses", "setting": "[1]; compound concentrations:100 nM and 1000 nM (sheet 'Lestaurtinib' of Supplementary Table 1),run:Lestaurtinib_03260_R3,Plate:MR033", "value": 277, "unit": "nM"}, {"measurement": "potency estimated from few doses", "setting": "[2]; compound concentrations:100 nM and 1000 nM (sheet 'Lestaurtinib' of Supplementary Table 1),run:Lestaurtinib_02339_R2,Plate:MR001", "value": 873, "unit": "nM"}, {"measurement": "potency estimated from few doses", "setting": "[2]; compound concentrations:100 nM and 1000 nM (sheet 'Lestaurtinib' of Supplementary Table 1),run:Lestaurtinib_02339_R3,Plate:MR001", "value": 1210, "unit": "nM"}, {"measurement": "potency estimated from few doses", "setting": "[2]; compound concentrations:100 nM and 1000 nM (sheet 'Lestaurtinib' of Supplementary Table 1),run:Lestaurtinib_02364_R2,Plate:MR002", "value": 886, "unit": "nM"}, {"measurement": "potency estimated from few doses", "setting": "[2]; compound concentrations:100 nM and 1000 nM (sheet 'Lestaurtinib' of Supplementary Table 1),run:Lestaurtinib_02367_R1,Plate:MR003", "value": 1240, "unit": "nM"}, {"measurement": "potency estimated from few doses", "setting": "[2]; compound concentrations:100 nM and 1000 nM (sheet 'Lestaurtinib' of Supplementary Table 1),run:Lestaurtinib_02367_R2,Plate:MR003", "value": 1330, "unit": "nM"}, {"measurement": "potency estimated from few doses", "setting": "[2]; compound concentrations:100 nM and 1000 nM (sheet 'Lestaurtinib' of Supplementary Table 1),run:Lestaurtinib_02367_R3,Plate:MR003", "value": 989, "unit": "nM"}, {"measurement": "potency estimated from few doses", "setting": "[2]; compound concentrations:100 nM and 1000 nM (sheet 'Lestaurtinib' of Supplementary Table 1),run:Lestaurtinib_02381_R1,Plate:MR004", "value": 884, "unit": "nM"}, {"measurement": "potency estimated from few doses", "setting": "[2]; compound concentrations:100 nM and 1000 nM (sheet 'Lestaurtinib' of Supplementary Table 1),run:Lestaurtinib_02407_R1,Plate:MR005", "value": 1340, "unit": "nM"}, {"measurement": "potency estimated from few doses", "setting": "[2]; compound concentrations:100 nM and 1000 nM (sheet 'Lestaurtinib' of Supplementary Table 1),run:Lestaurtinib_02407_R2,Plate:MR005", "value": 1630, "unit": "nM"}, {"measurement": "potency estimated from few doses", "setting": "[2]; compound concentrations:100 nM and 1000 nM (sheet 'Lestaurtinib' of Supplementary Table 1),run:Lestaurtinib_02422_R1,Plate:MR006", "value": 975, "unit": "nM"}, {"measurement": "potency estimated from few doses", "setting": "[2]; compound concentrations:100 nM and 1000 nM (sheet 'Lestaurtinib' of Supplementary Table 1),run:Lestaurtinib_02437_R1,Plate:MR007", "value": 1320, "unit": "nM"}, {"measurement": "potency estimated from few doses", "setting": "[2]; compound concentrations:100 nM and 1000 nM (sheet 'Lestaurtinib' of Supplementary Table 1),run:Lestaurtinib_02438_R1,Plate:MR008", "value": 769, "unit": "nM"}, {"measurement": "potency estimated from few doses", "setting": "[2]; compound concentrations:100 nM and 1000 nM (sheet 'Lestaurtinib' of Supplementary Table 1),run:Lestaurtinib_02438_R3,Plate:MR008", "value": 1350, "unit": "nM"}, {"measurement": "potency estimated from few doses", "setting": "[2]; compound concentrations:100 nM and 1000 nM (sheet 'Lestaurtinib' of Supplementary Table 1),run:Lestaurtinib_02443_R1,Plate:MR009", "value": 864, "unit": "nM"}, {"measurement": "potency estimated from few doses", "setting": "[2]; compound concentrations:100 nM and 1000 nM (sheet 'Lestaurtinib' of Supplementary Table 1),run:Lestaurtinib_02473_R3,Plate:MR010", "value": 1240, "unit": "nM"}, {"measurement": "potency estimated from few doses", "setting": "[2]; compound concentrations:100 nM and 1000 nM (sheet 'Lestaurtinib' of Supplementary Table 1),run:Lestaurtinib_02482_R2,Plate:MR011", "value": 1340, "unit": "nM"}, {"measurement": "potency estimated from few doses", "setting": "[2]; compound concentrations:100 nM and 1000 nM (sheet 'Lestaurtinib' of Supplementary Table 1),run:Lestaurtinib_02482_R3,Plate:MR011", "value": 924, "unit": "nM"}, {"measurement": "potency estimated from few doses", "setting": "[2]; compound concentrations:100 nM and 1000 nM (sheet 'Lestaurtinib' of Supplementary Table 1),run:Lestaurtinib_02487_R1,Plate:MR012", "value": 680, "unit": "nM"}, {"measurement": "potency estimated from few doses", "setting": "[2]; compound concentrations:100 nM and 1000 nM (sheet 'Lestaurtinib' of Supplementary Table 1),run:Lestaurtinib_02487_R2,Plate:MR012", "value": 745, "unit": "nM"}, {"measurement": "potency estimated from few doses", "setting": "[2]; compound concentrations:100 nM and 1000 nM (sheet 'Lestaurtinib' of Supplementary Table 1),run:Lestaurtinib_02487_R3,Plate:MR012", "value": 950, "unit": "nM"}, {"measurement": "potency estimated from few doses", "setting": "[2]; compound concentrations:100 nM and 1000 nM (sheet 'Lestaurtinib' of Supplementary Table 1),run:Lestaurtinib_02496_R1,Plate:MR013", "value": 877, "unit": "nM"}, {"measurement": "potency estimated from few doses", "setting": "[2]; compound concentrations:100 nM and 1000 nM (sheet 'Lestaurtinib' of Supplementary Table 1),run:Lestaurtinib_02496_R2,Plate:MR013", "value": 822, "unit": "nM"}, {"measurement": "potency estimated from few doses", "setting": "[2]; compound concentrations:100 nM and 1000 nM (sheet 'Lestaurtinib' of Supplementary Table 1),run:Lestaurtinib_02566_R1,Plate:MR014", "value": 1360, "unit": "nM"}, {"measurement": "potency estimated from few doses", "setting": "[2]; compound concentrations:100 nM and 1000 nM (sheet 'Lestaurtinib' of Supplementary Table 1),run:Lestaurtinib_02566_R2,Plate:MR014", "value": 971, "unit": "nM"}, {"measurement": "potency estimated from few doses", "setting": "[2]; compound concentrations:100 nM and 1000 nM (sheet 'Lestaurtinib' of Supplementary Table 1),run:Lestaurtinib_02572_R2,Plate:MR015", "value": 1240, "unit": "nM"}, {"measurement": "potency estimated from few doses", "setting": "[2]; compound concentrations:100 nM and 1000 nM (sheet 'Lestaurtinib' of Supplementary Table 1),run:Lestaurtinib_02577_R1,Plate:MR016", "value": 1370, "unit": "nM"}, {"measurement": "potency estimated from few doses", "setting": "[2]; compound concentrations:100 nM and 1000 nM (sheet 'Lestaurtinib' of Supplementary Table 1),run:Lestaurtinib_02584_R3,Plate:MR017", "value": 1210, "unit": "nM"}, {"measurement": "potency estimated from few doses", "setting": "[2]; compound concentrations:100 nM and 1000 nM (sheet 'Lestaurtinib' of Supplementary Table 1),run:Lestaurtinib_02601_R2,Plate:MR018", "value": 1330, "unit": "nM"}]}]}
